In PubChem BioAssay (Tox21) one finds Potency and outcome data, which are given here for ten compounds.

The nature of assay [1]: qHTS assay to identify small molecule agonists of the RXR signaling pathway - cell viability counter screen (AID 1159529). Note: nearly all actives have a fitted effect of over 50% in size. Note: potency is the fitted concentration of half-maximal effect. The procedure, abridged:
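Compounds dissolved in DMSO were pinned onto HEK 293T cells carrying a beta-lactamase reporter under RXR-alpha control and incubated 16 hr. Cytotoxicity was then quantified by CellTiter-Glo luminescence.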

Assay [2] in a line: qHTS assay to identify small molecule antagonists of the retinoid acid receptor (RAR) signaling pathway - cell viability counter screen (AID 1159551). Note: nearly all actives have a fitted effect of over 35% in size. Note: potency is the fitted concentration of half-maximal effect. The procedure, abridged: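 C3RL4 cells were seeded overnight at 37 C, then treated with compounds plus 1 uM (final) retinol for 6 h at 37 C. Viability was read as ATP by CellTiter-Glo luminescence after 30 min at room temperature.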

Assay [3] is described as follows: qHTS assay to identify small molecule agonists of the retinoic acid receptor (RAR) signaling pathway (AID 1159553). In a few lines: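 C3RL4 cells carrying a RARE luciferase reporter were plated overnight at 37 C, then exposed to compounds in DMSO for 6 hr at 37 C and 5% CO2. Luminescence was read 30 min after luciferase reagent addition at room temperature.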
For assay [4], the target named is Luciferin 4-monooxygenase (Photinus pyralis) (UniProt P08659). Nature of the assay: qHTS assay to identify small molecule inhibitors of firefly luciferase (AID 1224835). Note: nearly all actives have a fitted effect of over 25% in size. Note: potency is the fitted concentration of half-maximal effect. In a few lines:
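Quantitative HTS format; KM concentrations of both substrates. Purified P. pyralis FLuc activity quantified from luminescence images.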

Assay [5] in a line: qHTS assay to identify small molecule antagonists of the constitutive androstane receptor (CAR) signaling pathway - cell viability counter screen (AID 1224837). Note: nearly all actives have a fitted effect of over 45% in size. Note: potency is the fitted concentration of half-maximal effect. The procedure, abridged: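 HepG2 cells stably expressing hCAR and a CYP2B6-2.2kb reporter were plated and pre-incubated 4 hr at 37 C/5% CO2, then given compounds at 15 concentrations plus 50 nM CITCO (final). After 23 hr, viability was read by CellTiter-Fluor fluorescence.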

Assay [6] concerns the target Nuclear receptor subfamily 1 group I member 3 (Homo sapiens) (UniProt Q14994). Description: qHTS assay to identify small molecule antagonists of the constitutive androstane receptor (CAR) signaling pathway (AID 1224838). Note: nearly all actives have a fitted effect of over 40% in size. In a few lines: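 HepG2 cells stably co-transfected with hCAR and a CYP2B6-2.2kb luciferase reporter were seeded 4 h before compound addition at 15 concentrations. Cells were stimulated with 50 nM CITCO (final) for 24 h at 37 C; luciferase luminescence was then read.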

Assay [7] shares this target. Description: qHTS assay to identify small molecule agonists of the constitutive androstane receptor (CAR) signaling pathway (AID 1224839). Note: nearly all actives have a fitted effect of over 15% in size. Note: potency is the fitted concentration of half-maximal effect. In a few lines:
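Compounds tested at 15 concentrations on HepG2 cells stably harbouring hCAR and CYP2B6-2.2kb reporter constructs, co-treated with PK11195 (0.75 uM final), 24 h at 37 C; luminescent reporter signal quantified.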

Assay [8] can be described thus: qHTS assay to identify small molecule antagonists of the estrogen related receptor signaling pathway with the pleiotropic PPARgamma coactivator (PGC) from Tox21 10K library (AID 1224841; call rule not given here; note: actives are mostly falling curves and most rising ones were filed inactive; nearly all actives have a fitted effect of over 50% in size; note: potency is the fitted concentration of half-maximal effect). The procedure, abridged:
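PGC/ERR reporter cells were seeded at 2,000 cells/well and held 6 hours at 37 C/5% CO2 before pin-tool addition of compounds in DMSO. After 18 hours at 37 C, One-Glo was added and luminescence read after 30 minutes at room temperature.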

Assay [9] addresses Thyrotropin receptor (Homo sapiens) (UniProt P16473). Description: qHTS assay to identify small molecule agonists of the thyroid stimulating hormone receptor (TSHR) signaling pathway (AID 1224843; calls by dose curve; note: nearly all actives have a fitted effect of over 45% in size). In a few lines: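 Cell line HEK293 with TSHR; density 800/well. Exposure 30 min RT. Readout HTRF cAMP (cAMP-d2/anti-cAMP-cryptate), 1 h RT before reading.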
The nature of assay [10]: qHTS assay to identify small molecule antagonists of the estrogen related receptor (ERR) signaling pathway from Tox21 library - cell viability counter screen (AID 1224834). Note: nearly all actives have a fitted effect of over 30% in size. Note: potency is the fitted concentration of half-maximal effect. The procedure, abridged:
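ERR reporter cells were plated 6 h before compound addition, then exposed to test compounds in DMSO for 17.5 h at 37 C. Viability was read as CellTiter-Fluor fluorescence after a 30-minute incubation at 37 C.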

A short description of assay [11]: qHTS assay to identify small molecule agonists of the constitutive androstane receptor (CAR) signaling pathway - cell viability counter screen (AID 1224836). Note: nearly all actives have a fitted effect of over 45% in size. Note: potency is the fitted concentration of half-maximal effect. The procedure, abridged: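 23 h treatment, 37 C, 5% CO2. Cell line: HepG2 stably expressing hCAR with a CYP2B6-2.2kb construct. Co-treatment: PK11195, 0.75 uM final. Read-out: CellTiter-Fluor fluorescence intensity.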

A short description of assay [12]: qHTS assay to identify small molecule antagonists of the estrogen related receptor signaling pathway with the pleiotropic PPARgamma coactivator (PGC) from Tox21 10K library - cell viability counter screen (AID 1224840; active = well fitted cell-killing curve with a large enough effect in the repeat runs, not every such curve was filed as active; note: nearly all actives have a fitted effect of over 40% in size; note: potency is the fitted concentration of half-maximal effect). The procedure, abridged: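 PGC/ERR cells were seeded at 2,000 cells/well and left 6 hours at 37 C/5% CO2 before pin-tool addition of compounds in DMSO. After 17.5 hours at 37 C, CellTiter-Fluor was added and fluorescence read 30 minutes later.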

Assay [13] in a line: qHTS assay to identify small molecule agonists of the estrogen related receptor signaling pathway with the pleiotropic PPARgamma coactivator (PGC) from Tox21 10K library (AID 1224842). Note: nearly all actives have a fitted effect of over 15% in size. In a few lines:
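PGC/ERR reporter cells (NTP line) were seeded 2,000 per well, rested 6 h at 37 C/5% CO2, then pin-dosed with compounds in DMSO for 18 h at 37 C; luciferase read by One-Glo luminescence after 30 min at room temperature.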

The nature of assay [14]: qHTS assay to identify small molecule antagonists of the estrogen related receptor (ERR) signaling pathway - cell viability counter screen (AID 1224818).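 Note: series mostly up to about 46 µM; viability measured after 17.5 h of compound exposure.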 In a few lines:
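ERR reporter cells plated 6 h at 37 C/5% CO2, then compounds in DMSO pin-transferred and incubated 17.5 h at 37 C. Viability read as CellTiter-Fluor fluorescence after 30 min at 37 C.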

Assay [15] can be described thus: qHTS assay to identify small molecule agonists of the estrogen related receptor (ERR) signaling pathway (AID 1224820). In a few lines: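 Cells: ERR line from NTP, 2,000/well. Pre-incubation 6 h, 37 C/5% CO2. Compound (DMSO) pin transfer, 18 h 37 C. One-Glo, 30 min RT, luminescence.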
A short description of assay [16]: qHTS assay to identify small molecule antagonists of the estrogen related receptor signaling pathway with the pleiotropic PPARgamma coactivator (PGC) cell viability counter screen (AID 1224822; note: series mostly up to about 46 µM). The procedure, abridged:
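PGC/ERR cells were seeded at 2,000 cells/well, rested 6 h at 37 C/5% CO2, then given compounds in DMSO by pin tool and incubated 17.5 h at 37 C. Viability came from CellTiter-Fluor fluorescence after 30 min.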

Assay [17] in a line: qHTS assay to identify small molecule agonists of the estrogen related receptor signaling pathway with the pleiotropic PPARgamma coactivator (PGC) (AID 1224823). The procedure, abridged: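 Steps: plate PGC/ERR cells at 2,000 cells/well; incubate 6 h, 37 C/5% CO2; pin-transfer compounds (DMSO); incubate 18 h, 37 C; add One-Glo; 30 min RT; read luminescence.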

Records with an inconclusive call do not appear. Calls of active or inactive are those of the source. Unless noted, calls come from the whole dose curve; as a rule, active = well fitted curve in the direction sought with a large enough effect in the repeat runs; inconclusive = weak or mixed curves; inactive = no such curve, though single readings can be large; an effect the other way counts as inactive or inconclusive.

Thyrotropin receptor (Homo sapiens), sequence (P16473 whole entry, looked up): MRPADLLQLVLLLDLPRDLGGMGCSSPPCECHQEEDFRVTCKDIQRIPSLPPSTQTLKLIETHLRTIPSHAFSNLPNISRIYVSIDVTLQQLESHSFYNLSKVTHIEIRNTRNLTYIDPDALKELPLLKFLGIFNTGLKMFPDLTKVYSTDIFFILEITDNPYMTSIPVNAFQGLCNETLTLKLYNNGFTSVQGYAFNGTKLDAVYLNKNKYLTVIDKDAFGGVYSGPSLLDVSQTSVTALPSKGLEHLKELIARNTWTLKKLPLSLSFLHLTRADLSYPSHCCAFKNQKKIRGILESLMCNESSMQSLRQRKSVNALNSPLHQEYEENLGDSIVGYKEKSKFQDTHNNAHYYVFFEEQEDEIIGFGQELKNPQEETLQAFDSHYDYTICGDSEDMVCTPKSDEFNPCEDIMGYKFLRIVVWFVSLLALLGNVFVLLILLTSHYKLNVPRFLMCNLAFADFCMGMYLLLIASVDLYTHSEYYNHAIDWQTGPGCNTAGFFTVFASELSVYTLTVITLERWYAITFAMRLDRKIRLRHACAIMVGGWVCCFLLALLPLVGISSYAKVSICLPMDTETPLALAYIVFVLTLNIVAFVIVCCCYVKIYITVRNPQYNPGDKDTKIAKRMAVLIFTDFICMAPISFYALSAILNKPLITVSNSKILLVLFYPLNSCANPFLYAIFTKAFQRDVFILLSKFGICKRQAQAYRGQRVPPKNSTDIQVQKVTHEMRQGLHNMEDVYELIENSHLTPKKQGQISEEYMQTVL
Nuclear receptor subfamily 1 group I member 3 (Homo sapiens), sequence (Q14994 whole entry, looked up): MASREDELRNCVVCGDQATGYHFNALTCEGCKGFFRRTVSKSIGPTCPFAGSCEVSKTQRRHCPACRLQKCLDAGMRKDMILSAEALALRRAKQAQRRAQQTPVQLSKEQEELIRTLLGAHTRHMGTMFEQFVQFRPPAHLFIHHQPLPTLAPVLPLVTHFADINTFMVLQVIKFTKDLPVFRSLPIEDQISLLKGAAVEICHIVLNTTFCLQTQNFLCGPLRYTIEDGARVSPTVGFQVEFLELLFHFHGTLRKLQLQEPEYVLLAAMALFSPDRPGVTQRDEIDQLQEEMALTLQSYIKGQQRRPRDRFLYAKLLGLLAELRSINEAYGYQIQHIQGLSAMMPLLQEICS
Luciferin 4-monooxygenase (Photinus pyralis), sequence (P08659 whole entry, looked up): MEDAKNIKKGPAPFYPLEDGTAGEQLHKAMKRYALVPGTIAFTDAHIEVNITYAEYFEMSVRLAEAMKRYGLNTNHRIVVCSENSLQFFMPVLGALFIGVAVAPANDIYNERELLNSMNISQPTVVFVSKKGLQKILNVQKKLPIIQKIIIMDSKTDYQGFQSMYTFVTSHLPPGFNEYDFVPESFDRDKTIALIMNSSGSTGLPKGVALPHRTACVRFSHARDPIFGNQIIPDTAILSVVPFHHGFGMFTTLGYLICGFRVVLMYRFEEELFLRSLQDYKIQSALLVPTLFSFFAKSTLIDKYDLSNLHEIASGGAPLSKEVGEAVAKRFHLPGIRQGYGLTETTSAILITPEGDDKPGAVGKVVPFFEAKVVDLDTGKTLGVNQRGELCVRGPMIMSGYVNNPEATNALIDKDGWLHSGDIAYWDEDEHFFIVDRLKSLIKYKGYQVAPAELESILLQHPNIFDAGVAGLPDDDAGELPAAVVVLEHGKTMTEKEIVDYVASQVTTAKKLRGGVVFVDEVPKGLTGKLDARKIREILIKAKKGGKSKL

For `O=c1c(C2CC(c3ccc(-c4ccc(Br)cc4)cc3)Cc3ccccc32)c(O)sc2ccccc12` (stereo not drawn), the Potency result in assay [1], in assay [2], in assay [3], in [4], in assay [5] and in [6] was “inactive” in each case. For the same compound, the Potency entry in assay [7] and in [9] was “inactive” in each case. The Potency in assay [8] is 11.9 µM (active).

Consider `Oc1ccc(I)cc1`, for which the Potency result in [1], in assay [2], in assay [10], in assay [4], in [11] and in assay [5] was “inactive” throughout. Besides, the Potency result in assay [6], in assay [7], in [12] and in assay [9] was “inactive” each time.

On to `COC(=O)N(C(=O)N1CO[C@@]2(C(=O)OC)Cc3cc(Cl)ccc3C2=N1)c1ccc(OC(F)(F)F)cc1`, for which the Potency result in assay [1], in assay [2], in assay [3], in assay [10], in assay [4] and in assay [5] was “inactive” each time. For the same compound, the Potency entry in [12] and in [13] was “inactive” in each case.

Take `CCC(C)c1cc(C(C)(C)C)cc(-n2nc3ccccc3n2)c1O` (stereo not drawn): the Potency entry in assay [1], in assay [2], in [10], in assay [4], in [11] and in assay [5] was “inactive” throughout. The Potency entry in assay [12] and in [8] was “inactive” in each case.

For the compound `CCOc1cc(C(C)(C)C)ccc1C1COC(c2c(F)cccc2F)=N1` (stereo not drawn), the figures for the Potency in assay [1] and in assay [7] were 14.9 µM (active) and 18.6 µM (active), respectively. In addition, the Potency entry in assay [2], in assay [3], in assay [10], in assay [4], in assay [11] and in assay [5] was “inactive” throughout. The Potency entry in [6], in [12] and in assay [13] was “inactive” throughout.

Consider `CN(C)[C@@H]1C(=O)C(C(N)=O)=C(O)[C@@]2(O)C(=O)C3=C(O)c4c(O)ccc(Cl)c4[C@@](C)(O)[C@H]3C[C@@H]12`, for which the Potency entry in assay [1], in assay [2], in assay [3], in assay [4], in assay [12] and in [9] was “inactive” throughout.

Regarding `CC(=[OH+])/C=C(/C)[O-].CC(=[OH+])/C=C(\C)[O-].CC(=[OH+])/C=C(\C)[O-].[Al]`, the Potency entry in [1], in assay [2], in [10], in [11], in [5] and in assay [12] was “inactive” throughout. The Potency in assay [4] was 71 µM (active).

Consider `O=[N+]([O-])c1cc(C(F)(F)F)c(Cl)c([N+](=O)[O-])c1Cl`, for which the Potency in [1] was 17.4 µM (active); in [2] it was 48.6 µM (active); in assay [10], 54.5 µM (active); in assay [4], 79.6 µM (active); in assay [11], 43.3 µM (active); in assay [5], 27.3 µM (active). Besides, the Potency in assay [12] is 48.6 µM (active). In [13], the Potency result is “inactive”.

In the case of `COc1cc(N)c(Cl)cc1C(=O)NC1CN2CCC1CC2` (stereo not drawn), the Potency entry in [1], in assay [2], in [10], in assay [4], in assay [11] and in [5] was “inactive” each time. Also, the Potency result in [6], in assay [7], in assay [12] and in [9] was “inactive” throughout.

Take `O=S(=O)(c1ccc(Cl)cc1)c1ccc(Cl)cc1`: the Potency entry in assay [1], in assay [2], in [16], in assay [4], in assay [11] and in assay [5] was “inactive” throughout. The Potency result in assay [6] is “inactive”. Also, the outcome in assay [14], in [15] and in assay [17] was inactive. Further, the Potency in assay [7] was 49.2 µM (active).
